Data published in PubChem BioAssay (NCI).
About 79,000 compounds went through this panel and 15% of them were active in at least one assay; those are over-represented in the sample as a whole. Unmarked numbers belong to inactive results. Calls of active or inactive are those of the source. Cut-off read from the data, not from the text of the source: active = growth inhibition above about 70%; inactive = the rest.

How the values were obtained:
[1] = NCI Yeast Anticancer Drug Screen. Data for the rad52 strain (AID 147);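 note: 0% = growth of vehicle-treated control cultures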; conditions: S. cerevisiae rad52 mutant growth inhibition, hits give high values
In short: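 DNA repair-defective yeast; compound exposure; growth scored against vehicle controls.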

[2] = NCI Yeast Anticancer Drug Screen. Data for the wt1 strain (AID 149);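 note: 0% = growth of vehicle-treated wt1 cultures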; conditions: S. cerevisiae wt1 strain (SPY 50644) growth inhibition, hits give high values
In short: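 The wt1 strain was treated with compounds, and growth was compared with vehicle-treated cultures to give inhibition.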

[3] = NCI Yeast Anticancer Drug Screen. Data for the rad50EPP+ strain (AID 151);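 note: 0% = growth of vehicle-treated control cultures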; conditions: S. cerevisiae rad50 mutant strain, hits give high values
In short: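 rad50EPP+ yeast treated with test compounds. Readout: growth vs vehicle control.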

[4] = NCI Yeast Anticancer Drug Screen. Data for the mgt1 strain (AID 153); conditions: S. cerevisiae mgt1 mutant growth inhibition, hits give high values
In short: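 Growth inhibition relative to vehicle controls was scored for the mgt1 yeast strain after compound exposure.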

[5] = NCI Yeast Anticancer Drug Screen. Data for the rad50 strain (AID 155);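 note: 0% = growth of vehicle-only cultures of the same strain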; conditions: S. cerevisiae rad50 strain growth inhibition, hits give high values
In short: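 Cells are treated with compound, grown, and their growth is then scored against vehicle-only cultures of the same repair-deficient yeast strain.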

[6] = NCI Yeast Anticancer Drug Screen. Data for the mec2-1 strain (AID 157); conditions: S. cerevisiae mec2-1 strain, hits give high values
In short: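 Growth inhibition is read against vehicle-treated controls after compound exposure of the mec2-1 yeast strain, which is defective in DNA damage repair or cell cycle control.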

[7] = NCI Yeast Anticancer Drug Screen. Data for the rad14 strain (AID 159);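 note: 0% = growth of vehicle-treated control cultures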; conditions: S. cerevisiae rad14 strain growth inhibition, hits give high values
In short: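 Readout: yeast growth inhibition, referenced to vehicle-only cultures. Strain bears a defined alteration in DNA damage repair.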

[8] = NCI Yeast Anticancer Drug Screen. Data for the sgs1 mgt1 strain (AID 161);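 note: 0% = growth of cultures given vehicle only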; conditions: S. cerevisiae sgs1 mgt1 strain, hits give high values
In short: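 Percent growth inhibition was derived by comparing compound-exposed mutant yeast with vehicle-exposed cultures. The strain carries alterations in DNA damage repair.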

[9] = NCI Yeast Anticancer Drug Screen. Data for the CLN2oe strain (AID 163);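 note: 0% = growth of vehicle-only control cultures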; conditions: S. cerevisiae CLN2oe strain, hits give high values
In short: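 Compound-treated yeast; growth vs vehicle ctrl = % inhibition. Genetically altered strain (cell-cycle control).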

[10] = NCI Yeast Anticancer Drug Screen. Data for the cln2 rad14 strain (AID 165);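 note: 0% = growth equal to vehicle treated cultures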; conditions: S. cerevisiae cln2 rad14 strain, hits give high values
In short: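 Growth inhibition, relative to vehicle-treated controls, is the read-out. The test organism is a yeast strain with defined genetic alterations, cln2 rad14.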

[11] = NCI Yeast Anticancer Drug Screen. Data for the bub3 strain (AID 167); conditions: S. cerevisiae bub3 mutant strain, hits give high values
In short: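 Part of a panel of yeast mutants defective in DNA damage repair or cell cycle regulation. Each strain is grown with compound, and inhibition is calculated relative to solvent-treated cultures.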

[12] = NCI Yeast Anticancer Drug Screen. Data for the wt2 strain (AID 169);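 note: 0% = growth of vehicle-treated yeast cultures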; conditions: S. cerevisiae wt2 strain growth inhibition, hits give high values
In short: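 Compound exposure of yeast; growth compared with vehicle controls; inhibition reported.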

[13] = NCI Yeast Anticancer Drug Screen. Data for the mlh1 strain (AID 171);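 note: 0% = growth of vehicle-treated control cultures of the same strain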; conditions: S. cerevisiae mlh1 strain growth inhibition, hits give high values
In short: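 Compounds are applied to a genetically altered yeast strain, and its growth is compared with that of vehicle-treated cultures to give percent inhibition.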

[14] = NCI Yeast Anticancer Drug Screen. Data for the sgs1 strain (AID 173);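 note: 0% = growth of vehicle-only control cultures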; conditions: S. cerevisiae sgs1 mutant, hits give high values
In short: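 Compounds applied to genetically altered yeast; growth compared with vehicle-treated cultures to give % inhibition.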

[15] = NCI Yeast Anticancer Drug Screen. Data for the mlh1 rad18 strain (AID 175); conditions: S. cerevisiae mlh1 rad18 strain growth inhibition, hits give high values
In short: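 Cells of a genetically altered yeast strain, deficient in DNA damage repair, were treated with compound. Their growth was then compared with that of vehicle-treated cultures to give inhibition.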

[16] = NCI Yeast Anticancer Drug Screen. Data for the rad18 strain (AID 177); conditions: S. cerevisiae rad18 mutant growth inhibition, hits give high values
In short: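 Compounds are applied to a repair-deficient yeast strain, and growth is compared with that of vehicle-treated cultures to give percent inhibition.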

[17] = at 5.0 µM (retest, dose inferred, filed as 0.5)
[18] = at 50.0 µM (retest, dose inferred, filed as 5.0)

Structure (SMILES): COc1c2c(c3c(c1CCC(=O)O)OC(C)(C)C=C3)OC(C)(C)C=C2
- growth inhibition ([1]; at 1.2 µM): -3%
- growth inhibition ([1]; at 3.7 µM): 1%
- growth inhibition ([1]; at 11.0 µM): 10%
- growth inhibition ([1]; at 33.0 µM): 62%
- growth inhibition ([1]; at 100.0 µM): 98% (active)
- growth inhibition ([2]; at 1.2 µM): 0%
- growth inhibition ([2]; at 3.7 µM): 2%
- growth inhibition ([2]; at 11.0 µM): 13%
- growth inhibition ([2]; at 33.0 µM): 49%
- growth inhibition ([2]; at 100.0 µM): 97% (active)
- growth inhibition ([3]; at 1.2 µM): -3%
- growth inhibition ([3]; at 3.7 µM): 1%
- growth inhibition ([3]; at 11.0 µM): 5%
- growth inhibition ([3]; at 33.0 µM): 15%
- growth inhibition ([3]; at 100.0 µM): 35%
- growth inhibition ([4]; at 1.2 µM): -1%
- growth inhibition ([4]; at 3.7 µM): 0%
- growth inhibition ([4]; at 11.0 µM): 15%
- growth inhibition ([4]; at 33.0 µM): 61%
- growth inhibition ([4]; at 100.0 µM): 99% (active)
- growth inhibition ([5]; at 1.2 µM): -1%
- growth inhibition ([5]; at 3.7 µM): -3%
- growth inhibition [5, 17]: 15%
- growth inhibition ([5]; at 11.0 µM): 19%
- growth inhibition ([5]; at 33.0 µM): 54%
- growth inhibition [5, 18]: 45%
- growth inhibition ([5]; at 50.0 µM): 58.2%
- growth inhibition ([5]; at 100.0 µM): 98% (active)
- growth inhibition ([6]; at 1.2 µM): -2%
- growth inhibition ([6]; at 3.7 µM): 2%
- growth inhibition [6, 17]: -1%
- growth inhibition ([6]; at 11.0 µM): 20%
- growth inhibition ([6]; at 33.0 µM): 59%
- growth inhibition [6, 18]: 49%
- growth inhibition ([6]; at 50.0 µM): 65.8%
- growth inhibition ([6]; at 100.0 µM): 98% (active)
- growth inhibition ([7]; at 1.2 µM): 0%
- growth inhibition ([7]; at 3.7 µM): 2%
- growth inhibition ([7]; at 11.0 µM): 11%
- growth inhibition ([7]; at 33.0 µM): 53%
- growth inhibition ([7]; at 100.0 µM): 98% (active)
- growth inhibition [8, 17]: -3%
- growth inhibition [8, 18]: 32%
- growth inhibition ([8]; at 50.0 µM): 69.8%
- growth inhibition ([9]; at 1.2 µM): -1%
- growth inhibition ([9]; at 3.7 µM): -1%
- growth inhibition ([9]; at 11.0 µM): 27%
- growth inhibition ([9]; at 33.0 µM): 80% (active)
- growth inhibition ([9]; at 100.0 µM): 99% (active)
- growth inhibition [10, 17]: 43%
- growth inhibition [10, 18]: 82% (active)
- growth inhibition ([10]; at 50.0 µM): 91.2% (active)
- growth inhibition ([11]; at 1.2 µM): -7%
- growth inhibition ([11]; at 3.7 µM): -1%
- growth inhibition [11, 17]: -13%
- growth inhibition ([11]; at 11.0 µM): 6%
- growth inhibition ([11]; at 33.0 µM): 58%
- growth inhibition [11, 18]: 20%
- growth inhibition ([11]; at 50.0 µM): 71.9% (active)
- growth inhibition ([11]; at 100.0 µM): 97% (active)
- growth inhibition ([12]; at 1.2 µM): -1%
- growth inhibition ([12]; at 3.7 µM): 2%
- growth inhibition ([12]; at 11.0 µM): 17%
- growth inhibition ([12]; at 33.0 µM): 56%
- growth inhibition ([12]; at 100.0 µM): 98% (active)
- growth inhibition ([13]; at 1.2 µM): 2%
- growth inhibition ([13]; at 3.7 µM): 3%
- growth inhibition ([13]; at 11.0 µM): 20%
- growth inhibition ([13]; at 33.0 µM): 39%
- growth inhibition ([13]; at 100.0 µM): 99% (active)
- growth inhibition ([14]; at 1.2 µM): 0%
- growth inhibition ([14]; at 3.7 µM): 4%
- growth inhibition ([14]; at 11.0 µM): 20%
- growth inhibition ([14]; at 33.0 µM): 59%
- growth inhibition ([14]; at 100.0 µM): 98% (active)
- growth inhibition [15, 17]: 3%
- growth inhibition [15, 18]: 43%
- growth inhibition ([15]; at 50.0 µM): 76.4% (active)
- growth inhibition ([16]; at 1.2 µM): 3%
- growth inhibition ([16]; at 3.7 µM): 8%
- growth inhibition ([16]; at 11.0 µM): 22%
- growth inhibition ([16]; at 33.0 µM): 51%
- growth inhibition ([16]; at 100.0 µM): 97% (active)

Structure (SMILES): CC1=CC(=C(c2ccc(N)c(C)c2)c2ccc(N)c(C)c2)C=CC1=N
- growth inhibition ([1]; at 1.2 µM): 24%
- growth inhibition ([1]; at 3.7 µM): 41%
- growth inhibition ([1]; at 11.0 µM): 47%
- growth inhibition ([1]; at 33.0 µM): 64%
- growth inhibition ([1]; at 100.0 µM): 97% (active)
- growth inhibition ([2]; at 1.2 µM): 8%
- growth inhibition ([2]; at 3.7 µM): 9%
- growth inhibition ([2]; at 11.0 µM): 7%
- growth inhibition ([2]; at 33.0 µM): 6%
- growth inhibition ([2]; at 100.0 µM): 90% (active)
- growth inhibition ([3]; at 1.2 µM): 8%
- growth inhibition ([3]; at 3.7 µM): 17%
- growth inhibition ([3]; at 11.0 µM): 23%
- growth inhibition ([3]; at 33.0 µM): 30%
- growth inhibition ([3]; at 100.0 µM): 83% (active)
- growth inhibition ([4]; at 1.2 µM): -2%
- growth inhibition ([4]; at 3.7 µM): 7%
- growth inhibition ([4]; at 11.0 µM): 12%
- growth inhibition ([4]; at 33.0 µM): 39%
- growth inhibition ([4]; at 100.0 µM): 97% (active)
- growth inhibition ([5]; at 1.2 µM): 21%
- growth inhibition ([5]; at 3.7 µM): 10%
- growth inhibition [5, 17]: 20%
- growth inhibition ([5]; at 11.0 µM): 18%
- growth inhibition ([5]; at 33.0 µM): 22%
- growth inhibition [5, 18]: 87% (active)
- growth inhibition ([5]; at 50.0 µM): 85.2% (active)
- growth inhibition ([5]; at 100.0 µM): 96% (active)
- growth inhibition ([6]; at 1.2 µM): 1%
- growth inhibition ([6]; at 3.7 µM): 5%
- growth inhibition [6, 17]: 18%
- growth inhibition ([6]; at 11.0 µM): 3%
- growth inhibition ([6]; at 33.0 µM): 37%
- growth inhibition [6, 18]: 97% (active)
- growth inhibition ([6]; at 50.0 µM): 89.6% (active)
- growth inhibition ([6]; at 100.0 µM): 96% (active)
- growth inhibition ([7]; at 1.2 µM): 0%
- growth inhibition ([7]; at 3.7 µM): 2%
- growth inhibition ([7]; at 11.0 µM): -2%
- growth inhibition ([7]; at 33.0 µM): 19%
- growth inhibition ([7]; at 100.0 µM): 97% (active)
- growth inhibition [8, 17]: 30%
- growth inhibition [8, 18]: 79% (active)
- growth inhibition ([8]; at 50.0 µM): 83.7% (active)
- growth inhibition ([9]; at 1.2 µM): 19%
- growth inhibition ([9]; at 3.7 µM): 36%
- growth inhibition ([9]; at 11.0 µM): 41%
- growth inhibition ([9]; at 33.0 µM): 50%
- growth inhibition ([9]; at 100.0 µM): 97% (active)
- growth inhibition [10, 17]: 9%
- growth inhibition [10, 18]: 75% (active)
- growth inhibition ([10]; at 50.0 µM): 74.5% (active)
- growth inhibition ([11]; at 1.2 µM): 12%
- growth inhibition ([11]; at 3.7 µM): 26%
- growth inhibition [11, 17]: 18%
- growth inhibition ([11]; at 11.0 µM): 29%
- growth inhibition ([11]; at 33.0 µM): 54%
- growth inhibition [11, 18]: 97% (active)
- growth inhibition ([11]; at 50.0 µM): 89.8% (active)
- growth inhibition ([11]; at 100.0 µM): 96% (active)
- growth inhibition ([12]; at 1.2 µM): -33%
- growth inhibition ([12]; at 3.7 µM): -20%
- growth inhibition ([12]; at 11.0 µM): -31%
- growth inhibition ([12]; at 33.0 µM): 75% (active)
- growth inhibition ([12]; at 100.0 µM): 97% (active)
- growth inhibition ([13]; at 1.2 µM): 7%
- growth inhibition ([13]; at 3.7 µM): 10%
- growth inhibition ([13]; at 11.0 µM): 14%
- growth inhibition ([13]; at 33.0 µM): 55%
- growth inhibition ([13]; at 100.0 µM): 96% (active)
- growth inhibition ([14]; at 1.2 µM): 5%
- growth inhibition ([14]; at 3.7 µM): 19%
- growth inhibition ([14]; at 11.0 µM): 18%
- growth inhibition ([14]; at 33.0 µM): 51%
- growth inhibition ([14]; at 100.0 µM): 95% (active)
- growth inhibition [15, 17]: 51%
- growth inhibition [15, 18]: 94% (active)
- growth inhibition ([15]; at 50.0 µM): 84.8% (active)
- growth inhibition ([16]; at 1.2 µM): 2%
- growth inhibition ([16]; at 3.7 µM): 20%
- growth inhibition ([16]; at 11.0 µM): 20%
- growth inhibition ([16]; at 33.0 µM): 35%
- growth inhibition ([16]; at 100.0 µM): 96% (active)
